Laboratory results: PubChem BioAssay AID2496 (Sanford-Burnham Center for Chemical Genomics, 2010)
Calls of active or inactive are those of the source. No stated cut-off is given here; in the data, active means IC50 below about 40 µM; inactive means the rest.

Experiment: compound optical interference in time-resolved FRET – biochemical, fluorescence ratio, artefact control, SAR follow-up (AID 2496)
Conditions: HTRF spectral interference counter-screen

Row | SMILES | IC50
1 | CCOC(=O)N1CCN(C(=O)c2ccc3nc(-c4ccco4)c(-c4ccco4)nc3c2)CC1 | 6.55 µM (active)
2 | CCN(CC)CCNC(=O)c1cc(-c2ccco2)nc2ccccc12 | 19.8 µM (active)
3 | CCCCc1ccc(/C=C2\C(=O)c3ccccc3C(O)=C2C(=O)OCC)cc1 | 4.14 µM (active)
4 | CN(CCC#N)C(=O)COC(=O)c1c2c(nc3ccccc13)/C(=C/c1ccco1)CC2 | 8.9 µM (active)
5 | O=C(Nc1ccc2nc(-c3ccco3)c(-c3ccco3)nc2c1)N1CCOCC1 | 7.32 µM (active)
6 | Cc1ccc(/C=C/C(=O)N2CCN(c3ncccn3)CC2)o1 | > 50 µM (inactive)
7 | Cc1ccc(S(=O)(=O)N(C)C)cc1NC(=O)c1cc(-c2ccco2)nc2ccccc12 | > 50 µM (inactive)
8 | CCNC(=O)COC(=O)c1cc(-c2ccco2)nc2ccccc12 | > 50 µM (inactive)
9 | CCN(CC)C(=O)COC(=O)c1cc(-c2ccco2)nc2ccccc12 | 16.4 µM (active)
10 | Nc1c(C(=O)NC2CC2)sc2nc3c(c(-c4ccco4)c12)CC/C3=C/c1ccco1 | 2.98 µM (active)
11 | Nc1ccc(-c2nc3c(Cl)c(N)ccc3[nH]2)cc1 | 5.59 µM (active)
12 | CC(/C=C/c1ccco1)=NNC(=O)c1cc(C)[nH]n1 | > 50 µM (inactive)
13 | CCCc1ccc(/C=C2\C(=O)c3ccccc3C(O)=C2C(=O)OCC)cc1 | > 50 µM (inactive)
14 | CN(C(=O)COC(=O)c1cc(-c2ccco2)nc2ccccc12)C1CCS(=O)(=O)C1 (stereo not given) | 26.6 µM (active)
15 | CCOC(=O)c1sc2nc(-c3ccco3)c3c(c2c1N)CC(C)(C)OC3 | > 50 µM (inactive)
